Inconclusive results are not listed. A call without a number means that no potency is given here. Calls of active or inactive are those of the source. Calls follow the shape of the full dose curve.
assay: qHTS assay to identify small molecule antagonists of the sonic hedgehog signaling (Shh) pathway (AID 1259369); conditions: NIH/3T3 Gli1-Luc reporter, Shh antagonist, luminescence 24 h; series mostly up to 92.4 µM; also: nearly all actives have a fitted effect of over 45% in size
From the text: U.S. Tox21 Program National Center for Advancing Translational Sciences [NCATS] NIH Chemical Genomics Center [NCGC] U.S. Environmental Protection Agency [EPA] National Institutes of Environmental Health Sciences [NIEHS] National Toxicology Program [NTP] U.S. Food and Drug Administration [FDA] Tox21 Assay Overview: The sonic hedgehog (Shh) pathway is essential for normal embryonic development. Dysregulation of the Shh pathway can cause severe developmental defects in organs. Therefore chemicals that interfere with the pathway are potential developmental toxicants. A cell line designated 3T3Gli1-Luc (DMB/OARSA/CFSAN/FDA, Laurel, MD), a NIH/3T3 derived clone containing stably integrated Gli1-Luc reporter is used to detect chemical interference of the Shh pathway, by changes in the expression of the firefly Luc gene under the control of the Gli1 transcriptional response element. This cell line was used to screen Tox21 libraries for identifying and prioritizing the potential developmental toxicants that interfere Shh pathway. Conditioned medium-stimulated mode was used to screen for chemicals inhibiting Shh signaling.
Tox21 Assay Protocol Summary: 3T3 Gli1-Luc cells were dispensed at 2,000 per well in 5uL of culture medium into white solid bottom 1536-well plates (Greiner Bio-One, Monroe, NC) using a Multidrop Combi (Thermo Scientific, Waltham, MA) dispenser. The assay plates were incubated at 37 C and 5% CO2 for 4hr, and then 23nL of compounds dissolved in DMSO and positive control were transferred using a Pintool station (Wako, San Diego, CA). The compound transfer was followed by the addition of 1ul conditioned medium or assay buffer using two separate tips of Flying Reagent Dispenser (FRD, Aurora Discovery, San Diego, CA). The assay plates were incubated at 37C and 5% CO2 for 24hr. For luciferase read, 4uL of Amplite Luciferase reporter gene assay reagent (AAT Bioquest, Inc. Sunnyvale, CA) was added to each well of the assay plates using FRD and incubated at room temperature for 30min. The luminescence signal was measured using a ViewLux plate reader (Perkin Elmer, Shelton, CT).

Row | Compound | Potency | activity change, negative = inhibition
1 | CC(CC(=O)O)CC(C)(C)C (stereo not given) | inactive | 
2 | CCCCC/C=C/CC(=O)OC | inactive | 
3 | CCC(C)N (stereo not given) | inactive | 
4 | CCOC(=O)C(=O)c1csc(NC=O)n1 | inactive | 
5 | CCCCCCCCOC(C)=O | inactive | 
6 | O=C(COCCOCCOCC(=O)Nc1c(I)cc(I)c(C(=O)O)c1I)Nc1c(I)cc(I)c(C(=O)O)c1I | inactive | 
7 | CCOC(=O)OCC/C(SC(=O)OCC)=C(\C)N(C=O)Cc1cnc(C)nc1N | inactive | 
8 | OC(CCN1CCCCC1)(c1ccccc1)c1ccccc1 | inactive | 
9 | CCCCCCCC[Si](OCC)(OCC)OCC | inactive | 
10 | C=CCOc1c(Br)cc(Br)cc1Br | inactive | 
11 | CNCc1ccccc1 | inactive | 
12 | C=CCOc1c(Br)cc(C(C)(C)c2cc(Br)c(OCC=C)c(Br)c2)cc1Br | inactive | 
13 | CCN(CC)C(=O)C1CN2CCc3cc(OC)c(OC)cc3C2CC1OC(C)=O (stereo not given) | inactive | 
14 | CCCCCCCCCCCCCCCC(=O)NCCO | inactive | 
15 | CC(=O)N(CC(O)CO)c1c(I)c(C(=O)NCC(O)CO)c(I)c(C(=O)NCC(O)CO)c1I (stereo not given) | inactive | 
16 | CCOC(=O)CC(CC(=O)OCC)(OC(C)=O)C(=O)OCC | inactive | 
17 | CC(=O)OC[C@H]1O[C@@H](OC(C)=O)[C@H](OC(C)=O)[C@@H]1OC(C)=O | inactive | 
18 | C=CCOc1cc(Cl)ccc1C(=O)NCCN(CC)CC | inactive | 
19 | CCCCCCCCCCC | inactive | 
20 | CC(C)CCC(=O)CCC(C)C | inactive | 

Row | Compound | Potency | activity change, negative = inhibition
21 | O=C(Oc1ccccc1C(=O)O)c1ccccc1O | inactive | 
22 | CCC(C)(C)C1CCC(=O)CC1 | inactive | 
23 | NC(=O)NNC(N)=O | inactive | 
24 | CCCCC[Si](OCC)(OCC)OCC | inactive | 
25 | BrC/C=C/CBr |  | -14% [at 19 µM] (inactive)
26 | CCCCC(CC)COC(=O)c1ccccc1 (stereo not given) | inactive | 
27 | COc1ccc(NS(=O)(=O)c2ccc(N)cc2)nn1 | inactive | 
28 | COc1cc(C=O)ccc1OC(=O)C(C)C | inactive | 
29 | CC1(N)CCC(C(C)(C)N)CC1 (stereo not given) | inactive | 
30 | CCOC(=O)CCCCCCCCC(=O)OCC | inactive | 
31 | O=C(/C=C/c1ccccc1)NCCO | inactive | 
32 | O=C1NC2NC(=O)NC2N1 (stereo not given) | inactive | 
33 | Nc1cc(C(=O)O)ccc1Cl | inactive | 
34 | CN=C(NC#N)NCCSCc1csc(N=C(N)N)n1 | inactive | 
35 | O=P(O)(O)OCC(O)CO (stereo not given) | inactive | 
36 | O=S(=O)(O)CCO | inactive | 
37 | CC(C)(CO)[C@@H](O)C(=O)NCCCO | inactive | 
38 | CN[C@@H]1[C@@H](O)[C@@H](O[C@@H]2[C@H](O)[C@H](O[C@H]3OC(CN)=CC[C@H]3N)[C@@H](N)C[C@H]2N)OCC1(C)O (stereo not given in full) | inactive | 
39 | NS(=O)(=O)c1cc2c(cc1Cl)NC(CC1CCCC1)NS2(=O)=O (stereo not given) | inactive | 
40 | Nc1nc(=O)n([C@@H]2O[C@H](CO)[C@@H](O)[C@@H]2F)cc1I | inactive | 

Reference: PubChem BioAssay (Tox21)
